Most compounds without a hit are left out; they make up all but 17% or so of the library.
TDP1 cell CPT: DT40-hTDP1 cell growth loss with CPT; chicken DT40 Tdp1-/-;hTDP1 cells + 20 nM CPT, ATP luminescence, 48 h; Potency, µM (top dose mostly 46.2 µM), for the others: at the highest dose activity change, negative = growth inhibition, most hits filed as inhibitors; 420,000 compounds, 12% hits; AID 686979; also: % is scaled to controls: 0 for no effect and ±100 for the full control effect; nearly all actives have a fitted effect of over 55% in size
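Chicken DT40 Tdp1-/- cells complemented with human TDP1, 400 cells/well, exposed to compounds plus 20 nM camptothecin for at least 48 h at 37 C; viability read as ATP content by CellTiter-Glo luminescence.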
HepG2 tox: kills HepG2 cells in TGF-b inhibitor counter-screen; 410,000 compounds, 0.76% hits; Potency, µM (top dose mostly 46.1 µM), without a hit: top-dose activity change, negative = cytotoxicity, most hits filed as cytotoxic; HepG2 CAGA-GFP viability, ATP luminescence, 18 h
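HepG2 CAGA-GFP cells (1000/well, DMEM with 1% FBS) received compound, then TGF-beta at 500 pg/mL final, and were incubated 18 hours at 37 degrees C. Viability was read by CellTiter-Glo luminescence. Media-only wells were set as complete cell-killing and DMSO as no toxicity.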
TGFb inhibitor: blocks TGF-b signaling. HepG2 CAGA-GFP TGF-b/SMAD3 reporter, GFP fluorescence, 18 h; TGF-beta stimulated, 500 pg/mL final. Potency, µM (top dose mostly 46.1 µM), inactives show top-dose activity, negative = inhibition, usual class: inhibitors. 410,000 compounds, 1.2% hits; also: % is scaled to controls: 0 for no effect and ±100 for the full control effect; nearly all actives have a fitted effect of over 65% in size
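TGF-beta reporter screen: HEPG2 CAGA-GFP, 1% FBS, 500 pg/mL TGF-beta final, 18 h; per-cell GFP summed per well; curves fitted and categorized by class.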
ATXN2 expr inh: ATXN2 expression inhibition; HEK-293 ATXN2-luciferase reporter, luminescence, 24 h; Potency, µM (doses to about 57 µM), for inactives: top-dose activity change, negative = inhibition, most hits filed as inhibitors; 360,000 compounds, 0.72% hits; also: % is scaled to controls: 0 for no effect and ±100 for the full control effect; nearly all actives have a fitted effect of over 55% in size
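qHTS (up to 57 uM final) was run with 24 h compound exposure of reporter cells at 37 °C. Each well was multiplexed: SteadyGlo luminescence measured ATXN2-luciferase expression after a fluorogenic Gly-Phe-AFC viability readout (25 uM final).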
TDP1 cell noCPT: qHTS for Inhibitors of human tyrosyl-DNA phosphodiesterase 1 (TDP1): qHTS in cells in absence of CPT; DT40 Tdp1-/- hTDP1 cells, no CPT, ATP luminescence, 48 h; 420,000 compounds, 15% hits; AID 686978, 2013; Potency, µM (top dose mostly 46.2 µM), without a hit: at the highest dose activity change, negative = growth inhibition, usual class: inhibitors; also: % is scaled to controls: 0 for no effect and ±100 for the full control effect; nearly all actives have a fitted effect of over 55% in size
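Cells were dispensed at 400 per well, compounds added by pin tool, plates incubated ≥48 hr at 37 °C, then CellTiter-Glo added for 30 min at room temperature before luminescence reading. Line: DT40 Tdp1-/- complemented with hTDP1; camptothecin omitted.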
ATXN viability: cell viability loss in ATXN counter-screen; Potency, µM (top dose mostly 56.7 µM), actives largely listed as cytotoxic; 400,000 compounds, 0.49% hits; S2 cells (HEK-293 line with an ATXN2-luciferase reporter) viability, CellTiter-Fluor protease fluorescence, 24 h; AID 651635; also: nearly all actives have a fitted effect of over 40% in size
* marks the source's active call; other numbers are inactive results; i = inactive; ? = inconclusive; . = not tested or not shown; [ ] = dose if it differs, or a comment. Calls follow the shape of the dose curve; as a rule, active = well fitted curve in the direction sought with a large enough effect; inconclusive = small, poorly fitted or top-dose-only effect, or another doubt; inactive = no such curve, though single readings can be large; an effect the other way counts as inactive or inconclusive. Potency is read from the fitted curve at half-maximal effect.

SMILES | TDP1 cell CPT | HepG2 tox | TGFb inhibitor | ATXN2 expr inh | TDP1 cell noCPT | ATXN viability
O=S(=O)(NCC(c1cccnc1)N1CCN(c2ccc(F)cc2)CC1)c1cccs1 (stereo unspecified) | ? | -25.5% | 1.3% | -22.9% | ? | i
CCOC(=O)c1ccc(NC(=O)CSc2ncc(S(=O)(=O)c3ccc(C)c(Cl)c3)c(=O)[nH]2)cc1 | . | -14.6% | -29.1% | 11.3% | . | i
Cc1cc(C(=O)Nc2ccccc2C)c2ccccc2n1 | -3.2% | 3.7% | -0.1% | -1.6% | -7.3% | i
CSc1nn(Cc2ccc(Cl)cc2)c(N(C(C)=O)C(C)=O)c1S(=O)(=O)c1ccccc1 | 16.4µM* | -50.9% | ? | ? | ? | .
Nc1ccc(C(=O)N/N=C\c2cc(N=Nc3cccc4ccccc34)ccc2O)cc1 | 5.17µM* | -10.2% | -31.1% | 5.62µM* | 4.61µM* | ?
CCn1ncc(/C=C/C(=O)Nc2c(C)nn(Cc3ccc(Cl)cc3Cl)c2C)c1C | 14.6µM* | -9.9% | -9.9% | ? | 14.6µM* | ?
Cn1nc(C(F)(F)F)c(/C=N/OC(=O)c2ccccc2)c1Sc1ccc(Cl)cc1 | 23.1µM* | 15.6% | ? | -33.1% | 23.1µM* | i
CCCCNC(=O)CSC1=Nc2ccccc2C2=NC(CCC(=O)NCc3ccccc3OC)C(=O)N12 (stereo unspecified) | ? | 11.0% | 11.2% | 13.2% | ? | i
O=C(c1cc(-c2ccccc2)on1)N1CCOc2ccc(CN3CCN(c4ccccn4)CC3)cc2C1 | 8.4%[9.04 µM] | . | . | . | 0.7% | i
Cc1cc(C)cc(NC(=O)c2oc3ccccc3c2COc2ccccc2)c1 | ? | 13.0% | -26.1% | 6.2% | 20.6µM* | i
CCOC(=O)c1cnc2ccc(Cl)cc2c1Nc1ccc(OCC)cc1 | ? | -20.8% | 9.1% | -2.2% | ? | i
Cc1ccc(OCC(=O)Nc2ccc3nc(SCCOc4ccccc4)sc3c2)cc1 | ? | -0.2% | 7.2% | -5.3% | 10.3µM* | i
CN1C(=O)C(O)(C2OC(C)(C)CCC2=O)c2ccccc21 (stereo unspecified) | 8.2µM* | 2.8% | 22.3% | 7.6% | 6.51µM* | i
COC(=O)c1ccccc1NC(=O)C1(c2cccs2)CCOCC1 | ? | 4.2% | 16.6% | -1.3% | 20.6µM* | i
C=CCc1ccccc1OCc1nc2ccccc2n1CC | ? | -29.4% | ? | -7.5% | 23.1µM* | i
CCCSc1nc(NCc2ccco2)c2c3c(sc2n1)COC(C)(C)C3 | -23.7% | -18.2% | 0.5% | 21.9% | ? | i
Cc1ccccc1-n1nc(C(=O)c2cccs2)cc(-c2nc3ccccc3[nH]2)c1=N | 11.6µM* | -7.0% | 0.5% | -17.2% | 7.31µM* | i
Oc1cccc2c(NC(=S)Nc3ccc(OC(F)F)cc3)cccc12 | -58.5% | -29.1% | -11.7% | 20.3% | 18.4µM* | i
CC(C)c1ccc(NC(=O)CSc2nc3ccsc3c(=O)n2CCC(=O)O)cc1 | 4.5% | 2.6% | 3.8% | 0.0% | 20.0% | i
CCCc1nn2c(=O)cc(COC(=O)c3cccc(NC(=O)c4ccc(OCC)cc4)c3)nc2s1 | -10.1% | -1.4% | ? | . | -18.8% | .
Cc1ccc(C)c(NC(=O)C2CCCN2/C=C/C(=O)C(F)(F)F)c1 (stereo unspecified) | 4.6% | 6.8% | -12.5% | 0.1% | -16.4% | i
O=C(NCc1ccc(F)cc1)c1ccc(CSCc2cccc(Cl)c2)o1 | ? | -33.8% | ? | ? | 20.6µM* | ?
CC(OC(=O)Cc1n[nH]c(=O)c2ccccc12)C(=O)Nc1ccc(Cl)cn1 (stereo unspecified) | ? | 0.0% | -1.3% | -6.1% | ? | i

Source: PubChem (National Center for Advancing Translational Sciences (NCATS))
